# Counter-ions that a name gives are not always drawn. ± gives the standard deviation or the standard deviation of the averaged measurements.
# Experiments:
# Conditions in all cases: 25 µM; exposure: 24-48 hpf
# [1] = test system: Danio rerio Tg(wt1b:EGFP) embryo, pronephros; experiment: glomerular separation, fold change vs DMSO control; higher = glomeruli further apart (abnormal)
# Method in brief: (§1)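 From 24 to 48 hpf, at 28.5°C, dechorionated Tg(wt1b:EGFP) zebrafish embryos sat in HEPES-buffered E3 with 0.003% PTU carrying 25 μM compound and 0.5% DMSO. Their pronephroi were imaged dorsally in 96-well plates filled with agarose, using 470 nm light and 10 z-slices. A Fiji macro measured distances and angles between 16 reference points that were set manually on maximum projections, and any value more than 2 SD from its feature mean was excluded. Features are expressed as fold change relative to the mean of DMSO-treated embryos imaged on the same day.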
# [2] = test system: Danio rerio Tg(wt1b:EGFP) embryo, pronephros; experiment: glomerular width (mean of left and right), fold change vs DMSO control; higher = wider glomerulus
# Method in brief: as §1
# [3] = test system: Danio rerio Tg(wt1b:EGFP) embryo, pronephros; experiment: fraction of imaged embryos annotated as normal kidney; higher = less nephrotoxic; extreme values may be limits of the assay
# Method in brief: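 Dechorionated Tg(wt1b:EGFP) zebrafish embryos were exposed in 12-well plates to 25 μM compound in 0.5% DMSO, 5 mM HEPES-buffered E3 with 0.003% PTU, from 24 to 48 hpf at 28.5°C. Tricaine-anaesthetised larvae were oriented dorsally in agarose-filled 96-well plates, and pronephroi were imaged by widefield fluorescence (470 nm, 10 z-slices). Each embryo was manually annotated from maximum projections. The read-out is the fraction of embryos per treatment assigned to the normal-kidney category.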
# [4] = test system: Danio rerio Tg(wt1b:EGFP) embryo, pronephros; experiment: pronephric angle neck segment to proximal convoluted tubule (mean of left and right), fold change vs DMSO control; higher = larger pronephric angle
# Method in brief: as §1
Compound,glomerular separation [1],glomerular width [2],fraction of imaged embryos annotated as normal kidney [3],pronephric angle neck segment [4]
CO[C@@]1(NC(=O)C2SC(=C(C(N)=O)C(=O)O)S2)C(=O)N2C(C(=O)O)=C(CSc3nnnn3C)CS[C@@H]21 (some centres not stated) [Cefotetan],1.24 ± 0.33,0.972 ± 0.012,0.909,0.985 ± 0.06
COc1ccc([C@@H]2CC(=O)c3c(O)cc(O[C@@H]4O[C@H](CO[C@@H]5O[C@@H](C)[C@H](O)[C@@H](O)[C@H]5O)[C@@H](O)[C@H](O)[C@H]4O)cc3O2)cc1O [Hesperidin],0.827 ± 0.15,0.938 ± 0.045,0.917,0.981 ± 0.012
CC(=O)OCC(=O)[C@@]12OC3(CCCC3)O[C@@H]1C[C@H]1[C@@H]3CCC4=CC(=O)C=C[C@]4(C)[C@@]3(F)[C@@H](O)C[C@@]12C [Amcinonide],1.06 ± 0.48,1.22 ± 0.14,0.417,1.01 ± 0.019
CN[C@@H]1[C@H](O[C@H]2[C@H](O[C@H]3[C@H](O)[C@@H](O)[C@H](N=C(N)N)[C@@H](O)[C@@H]3N=C(N)N)O[C@@H](C)[C@]2(O)C=O)O[C@@H](CO)[C@H](O)[C@H]1O [Streptomycin sulfate],0.691 ± 0.22,1.08 ± 0.098,0.917,0.959 ± 0.043
CC(=O)O[C@H]1C[C@@H]2CC[C@@H]3[C@H](CC[C@@]4(C)[C@H]3C[C@H]([N+]3(C)CCCCC3)[C@@H]4OC(C)=O)[C@@]2(C)C[C@@H]1N1CCCCC1 [Vecuronium bromide],1.01 ± 0.35,0.967 ± 0.024,1,1.03 ± 0.028
CCN1CCCC1CNC(=O)c1cc(S(N)(=O)=O)ccc1OC (configuration not stated) [Sulpiride],1.08 ± 0.28,1.02 ± 0.023,0.75,0.983 ± 0.032
CC[C@]12CCCN3CCc4c(n(c5ccccc45)[C@@](O)(C(=O)OC)C1)[C@@H]32 [Vincamine],0.967 ± 0.23,0.965 ± 0.01,0.909,1.05 ± 0.057
CCCCC(O)c1ccccc1 (configuration not stated) [Fenipentol],1.17 ± 0.29,0.993 ± 0.03,0.833,0.967 ± 0.017
COc1ccc(CC(C)NCC(O)c2ccc(O)c(NC=O)c2)cc1 (configuration not stated) [Formoterol fumarate],0.928 ± 0.31,0.97 ± 0.051,0.917,1.05 ± 0.034
COc1ccc(/C=C/C(=O)Nc2ccccc2C(=O)O)cc1OC [Tranilast],2.14 ± 1.2,1.08 ± 0.049,0.583,1.139 ± 0.0021
CC(C)C(=O)c1c(C(C)C)nn2ccccc12 [Ibudilast],0.785 ± 0.21,0.92 ± 0.051,1,1.01 ± 0.036
Cn1c(=O)c2c(ncn2CC(=O)O)n(C)c1=O [Acefylline],1.12 ± 0.41,1 ± 0.029,0.917,1.02 ± 0.035
CC(CCc1ccc(O)cc1)NCCc1ccc(O)c(O)c1 (configuration not stated) [Dobutamine hydrochloride],0.82 ± 0.23,0.999 ± 0.032,1,0.997 ± 0.078
CO[C@@H]1[C@@H](O[C@@H]2O[C@H](C)[C@@H](O[C@H]3C[C@@](C)(O)[C@@H](OC(=O)CC(C)C)[C@H](C)O3)[C@H](N(C)C)[C@H]2O)[C@@H](CC=O)C[C@@H](C)[C@@H](O)/C=C/C=C/C[C@@H](C)OC(=O)C[C@H]1OC(C)=O [Josamycin],1.16 ± 0.39,1.13 ± 0.093,0.909,1.0423 ± 0.00028
CNCC[C@@H](Oc1cccc2ccccc12)c1cccs1 [(R)-Duloxetine hydrochloride],1.15 ± 0.49,1.046 ± 0.0076,1,0.986 ± 0.044
Cn1nnc2c(C(N)=O)ncn2c1=O [Temozolomide],0.665 ± 0.25,1 ± 0.046,0.917,0.9479 ± 0.0066
Nc1c(Br)cc(Br)cc1CN[C@H]1CC[C@H](O)CC1 [Ambroxol hydrochloride],1.05 ± 0.28,0.969 ± 0.036,1,1.003 ± 0.0037
C[N+](C)(C)CCCCCC[N+](C)(C)C [Hexamethonium dibromide dihydrate],0.932 ± 0.3,1.09 ± 0.035,0.667,0.997 ± 0.041
CO[C@@]1(NC(=O)Cc2cccs2)C(=O)N2C(C(=O)O)=C(COC(N)=O)CS[C@@H]21 [Cefoxitin sodium salt],0.796 ± 0.27,0.975 ± 0.012,0.833,0.968 ± 0.04
CC1(C)OC(=O)NC1=O [Dimethadione],1.27 ± 0.36,0.89 ± 0.031,0.667,1.0483 ± 0.00042
c1ccc2c(CC3=NCCN3)cccc2c1 [Naphazoline hydrochloride],1.17 ± 0.54,1 ± 0.0079,1,1.006 ± 0.0059
CN(C)CCn1nnnc1SCC1=C(C(=O)O)N2C(=O)[C@@H](NC(=O)Cc3csc(N)n3)[C@H]2SC1 [Cefotiam hydrochloride],1.46 ± 0.87,0.929 ± 0.014,0.917,1.08 ± 0.14
COc1cc([C@@H]2c3cc4c(cc3[C@@H](O[C@@H]3O[C@@H]5CO[C@@H](C)O[C@H]5[C@H](O)[C@H]3O)[C@H]3COC(=O)[C@H]23)OCO4)cc(OC)c1O [Etoposide],0.917 ± 0.24,1.052 ± 0.0085,0.75,0.982 ± 0.013
CCCOc1ccc(C(=O)OCCN(CC)CC)cc1N [Proparacaine hydrochloride],0.768 ± 0.39,0.93 ± 0.052,0.833,0.998 ± 0.041
O=C1OCCN1/N=C/c1ccc([N+](=O)[O-])o1 [Furazolidone],0.83 ± 0.29,0.9957 ± 0.006,1,0.935 ± 0.054
CC(C)(C)NCC(O)c1ccc(O)c(CO)c1 (configuration not stated) [Salbutamol],1.15 ± 0.52,1.05 ± 0.013,0.833,1.04 ± 0.041
NCCc1ccc(O)c(O)c1 [Dopamine hydrochloride],1.08 ± 0.44,1.05 ± 0.054,0.917,1.011 ± 0.005
Clc1ccccc1CN1CCc2sccc2C1 [Ticlopidine hydrochloride],1.13 ± 0.49,1.09 ± 0.048,0.833,1.008 ± 0.0084

# From the supplement of paper PMC7366291
